{"source": "ChEMBL document CHEMBL4513146", "about": "“CO-ADD screening of Karazin Kharkiv National University (Ukraine) compounds”", "note": "Results with a measured potency or affinity are listed apart."}
{"tested_on": "Cryptococcus neoformans", "settings": "Concentration 32 ug.mL-1; ASSAY_TEST Inhibition of Fungal Growth; detection method Resazurin; Absorption (OD600-OD570); plate type 384well; NBS; CORNING #3640", "units": {"Inhibition": "%"}}
{"smiles": "CCc1nnc2c(S(=O)(=O)N(Cc3cccc(F)c3)c3ccc(C)c(C)c3)cccn12", "Inhibition": -9.15}
{"smiles": "Cc1ccc(-c2cc3c4nnc(CCC(=O)N5CCN(c6ccccn6)CC5)n4ccn3n2)cc1C", "Inhibition": -12.2}
{"smiles": "CCCCn1c(=O)c2sccc2n2c(=O)n(CC(=O)c3ccc(OC)c(OC)c3)nc12", "Inhibition": -27.81}
{"smiles": "Cc1cc(C)cc(NC(=O)CSc2nnc3c(=O)n(-c4ccc(Br)cc4)ccn23)c1", "Inhibition": -22.2}
{"smiles": "Cc1nc(-c2ccccn2)cc2nn(CC(=O)Nc3ccccc3C(F)(F)F)c(=O)n12", "Inhibition": -8.99}
{"smiles": "N#Cc1cccc(NC(=O)Cn2nc3c4cc(-c5ccc(Cl)cc5)nn4ccn3c2=O)c1", "Inhibition": -13.1}
{"smiles": "CC(C)c1nnc2c(=O)n(CC(=O)Nc3ccc(F)cc3F)c3ccccc3n12", "Inhibition": -23.4}
{"smiles": "COc1ccccc1-n1ccn2c(SCc3ccccc3Cl)nnc2c1=O", "Inhibition": -11.71}
{"smiles": "COc1ccccc1Cn1c(=O)c2sccc2n2c(=O)n(Cc3ccccc3)nc12", "Inhibition": -28.67}
{"smiles": "COc1cccc(-n2ccn3c(SCC(=O)Nc4ccc(Cl)cc4)nnc3c2=O)c1", "Inhibition": -10.21}
{"smiles": "COc1ccc(CN(c2ccc(OC)cc2)S(=O)(=O)c2ccc3nnc(C)n3c2)cc1", "Inhibition": -1.1}
{"smiles": "Cc1ccc(-c2ccc3nn(CC(=O)N4CCN(c5ccccc5F)CC4)c(=O)n3n2)cc1C", "Inhibition": -7.8}
{"smiles": "COc1ccc(C(C)NC(=O)CCc2nnc3ccc(-c4ccc(C)cc4)nn23)cc1OC", "note": "(centres undefined)", "Inhibition": -54.1}
{"smiles": "Cc1ccc(Oc2nccn3c(=O)n(CC(=O)NCCC4=CCCCC4)nc23)cc1", "Inhibition": -9.17}
{"smiles": "Cc1ccc(NC(=O)Cn2nc3c(Oc4ccccc4)nccn3c2=O)c(Cl)c1", "Inhibition": -4}
{"smiles": "COc1cccc(-n2ccn3c(SCC(=O)c4ccc(C)cc4)nnc3c2=O)c1", "Inhibition": -10.21}
{"smiles": "CC(C)c1nnc2c(SCC(=O)Nc3ccc4c(c3)OCO4)nc3ccccc3n12", "Inhibition": -20.34}
{"smiles": "CC(C)NC(=O)CSc1nnc2c(=O)n(Cc3ccc(F)cc3)ccn12", "Inhibition": -22.73}
{"smiles": "CCOc1ccc(NC(=O)Cn2nc3ccc(SCc4ccc(Cl)cc4)nn3c2=O)cc1", "Inhibition": -13.71}
{"smiles": "COc1ccccc1NC(=O)Cn1nc2c(Sc3ccccc3)nccn2c1=O", "Inhibition": -4.93}
{"smiles": "Cc1ccc(NC(=O)Cn2nc3ccc(SC(C)C)nn3c2=O)c(C)c1", "Inhibition": -5.46}
{"smiles": "CC(C)CCn1c(=O)c2ccc(C(=O)NC3CCCCC3)cc2n2c(=O)n(CC#N)nc12", "Inhibition": -17.66}
{"smiles": "COc1ccccc1CNC(=O)CSc1nnc2c3cc(-c4ccc(C)cc4)nn3ccn12", "Inhibition": -12.39}
{"smiles": "CCN(C(=O)Cn1nc2nc(Nc3ccc(F)cc3)ccn2c1=O)c1ccccc1", "Inhibition": -4.45}
{"smiles": "COc1cc(NC(=O)Cn2nc3ccc(-c4ccc(C)c(C)c4)nn3c2=O)cc(OC)c1", "Inhibition": -15.3}
{"smiles": "CCOc1ccc(NC(=O)Cn2nc3c(N4CCCC4)nccn3c2=O)cc1", "Inhibition": -8.38}
{"smiles": "COc1ccc(NC(=O)Cn2nc3ccc(SC(C)(C)C)nn3c2=O)cc1Cl", "Inhibition": -9.98}
{"smiles": "Cc1nnc2c(=O)n(CC(=O)Nc3cccc(F)c3)c3ccccc3n12", "Inhibition": -2.05}
{"smiles": "N#CCn1nc2n(Cc3ccc(F)cc3)c(=O)c3ccccc3n2c1=O", "Inhibition": -7.73}
{"smiles": "O=C(CSc1nnc2c3cc(-c4ccc(F)cc4)nn3ccn12)NCCc1ccccc1", "Inhibition": -23.19}
{"smiles": "COc1ccc(C)cc1NC(=O)Cn1nc2c(N3CCSCC3)nc3ccccc3n2c1=O", "Inhibition": -24.78}
{"smiles": "COC(=O)c1ccc(Cn2nc3ccc(S(=O)(=O)N4CCCCCC4)cn3c2=O)o1", "Inhibition": -5.87}
{"smiles": "O=S(=O)(c1ccc2nncn2c1)N(Cc1ccc(F)cc1)c1ccc(F)c(F)c1", "Inhibition": -6.65}
{"smiles": "Cc1ccc2c(c1)N(C(=O)Cn1nc3ccc(SC(C)(C)C)nn3c1=O)CCO2", "Inhibition": -18.35}
{"smiles": "Cc1cc2nn(CC(=O)Nc3cc(F)ccc3F)c(=O)n2c(Nc2ccc(F)c(C)c2)n1", "Inhibition": -3.72}
{"smiles": "CCOC(=O)c1ccc(NC(=O)Cn2nc3ccc(S(=O)(=O)C(C)(C)C)nn3c2=O)cc1", "Inhibition": -19.66}
{"smiles": "CCc1ccc(N(Cc2ccc(F)cc2)S(=O)(=O)c2cccn3c(CC)nnc23)cc1", "Inhibition": -7.64}
{"smiles": "CCCCOc1ccc(-c2cc3c4nnc(SCC(=O)Nc5ccccc5Cl)n4ccn3n2)cc1", "Inhibition": -20.67}
{"smiles": "COC(=O)c1sccc1NC(=O)Cn1nc2c(Oc3ccccc3)nc3ccccc3n2c1=O", "Inhibition": -16.14}
